Data as given in PubChem BioAssay AID999 (SRMLSC, 2007).
A number with no mark means an inactive call.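 Rule for the calls: active = viability at or below 21.59%, 3 SD under the median of tested compounds; inactive = the rest.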

Experiment: viability loss in PTEN-deleted cells – cell-based, validation, diverse DP compound set (AID 999);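 note: 100% = median luminescence of untreated cell control wells and 0% = no signal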
Conditions: HCT116 PTEN-null viability, CellTiter-Glo, 60 h; at 10 µM; active compounds read low

SMILES	viability [%]
O=C1OC(c2cc(I)c(O)c(I)c2)(c2cc(I)c(O)c(I)c2)c2ccccc21	93.5
CSc1ccc(/C=C2/C(C)=C(CC(=O)O)c3cc(F)ccc32)cc1	98
CCOC(=O)C(C)(C)Oc1ccc(Cl)cc1	100
CCOC(=O)c1c(N)sc(C)c1-c1ccccc1	105
C[C@@]12C=Cc3occc3C1CC[C@@]13C[C@@H](CCC12)[C@@](O)(CO)C3 (stereo not given in full)	93.5
COC(=O)Nc1nc2ccc(C(=O)c3cccs3)cc2[nH]1	50.2
C[C@@H]1CC[C@]2(C(=O)O)CC[C@]3(C)C(=CCC4[C@@]5(C)C[C@@H](O)[C@H](O)[C@@](C)(CO)C5CC[C@]43C)C2[C@H]1C (stereo not given in full)	94.3
CC[C@@]1([C@@H]2O[C@@H]([C@H]3O[C@@](O)(CO)[C@H](C)C[C@@H]3C)C[C@@H]2C)CC[C@H]([C@]2(C)CC[C@]3(C[C@H](O)[C@@H](C)[C@@H]([C@@H](C)[C@@H](OC)C(C)C(=O)O)O3)O2)O1 (stereo not given in full)	63.5
c1ccc2nc3ccccc3cc2c1	99.8
NC(=O)c1cccc(N)c1	94.5
O=c1c2ccccc2nc2n1CCc1c-2[nH]c2ccccc12	93.4
COc1ccc(Cl)cc1C(=O)NCCc1ccc(S(=O)(=O)NC(=O)NC2CCCCC2)cc1	107
COc1cc(CNC(=O)CCCC/C=C/C(C)C)ccc1O	99.3
CC1(C)OC2CC(=O)OCC23C1CC(=O)C1(C)C3CC[C@@]2(C)[C@H](c3ccoc3)OC(=O)C3OC312 (stereo not given in full)	97.3
C[C@@H]1C[C@@H]([C@@H](C)CC2CC(=O)NC(=O)C2)C(=O)[C@@H](C)C1	30.2
CCC(C)CCCCC(=O)N[C@@H](CCN)C(=O)N[C@H](C(=O)N[C@@H](CCN)C(=O)N[C@H]1CCNC(=O)C([C@@H](C)O)NC(=O)[C@@H](CCN)NC(=O)[C@H](CCN)NC(=O)[C@H](CC(C)C)NC(=O)[C@@H](CC(C)C)NC(=O)[C@H](CCN)NC1=O)[C@@H](C)O (stereo not given in full)	96
C[C@]12CCC(=O)C=C1CC[C@@H]1[C@@H]2[C@@H](O)C[C@@]2(C)[C@H]1CC[C@]2(O)C(=O)CO	99.2
C=C1OC(CO)(n2cnc3c(N)ncnc32)C(O)C1O (stereo not given)	92.8
O=C(c1ccc(F)cc1)C1CCN(CCn2c(=O)[nH]c3ccccc3c2=O)CC1	94.8
CC(=O)[C@H]1[C@H](C#N)CC2C3CC=C4C[C@@H](O)CCC4(C)C3CCC21C (stereo not given in full)	94.8
C[C@@H]1CC2C3CCC4=CC(=O)C=CC4(C)[C@@]3(F)[C@@H](O)CC2(C)[C@@]1(O)C(=O)CO (stereo not given in full)	105
Cc1cc(CC(=O)O)n(C)c1C(=O)c1ccc(Cl)cc1	95.5
CC(C)C[C@H]1C(=O)N2CCC[C@H]2[C@]2(O)O[C@](NC(=O)[C@@H]3C=C4c5cccc6[nH]c(Br)c(c56)C[C@H]4N(C)C3)(C(C)C)C(=O)N12	76.4
O=C(O)c1cc([N+](=O)[O-])ccc1NCCCc1ccccc1	94.2
Cc1c2oc3c(C)ccc(C(=O)N[C@@H]4C(=O)N[C@H](C(C)C)C(=O)N5CCC[C@H]5C(=O)N(C)CC(=O)N(C)[C@@H](C(C)C)C(=O)O[C@@H]4C)c3nc-2c(C(=O)N[C@@H]2C(=O)N[C@H](C(C)C)C(=O)N3CCC[C@H]3C(=O)N(C)CC(=O)N(C)[C@@H](C(C)C)C(=O)O[C@@H]2C)c(N)c1=O	43.2
Cn1cnc2c(NCc3ccccc3)nc(NCCO)nc21	90.6
COc1ccc(CCN(C)CCCC(C#N)(c2ccc(OC)c(OC)c2)C(C)C)cc1OC (stereo not given)	85.1
O=C1OC2(c3ccc(O)cc3Oc3cc(O)ccc32)c2ccccc21	96
CC1=C(/C=C/C(C)=C/C=C/C(C)=C/C(=O)O)C(C)(C)CCC1	93.7
C[C@H](CS)C(=O)N1CCC[C@H]1C(=O)O	93.9
